Most compounds without a hit are left out; they make up all but 9.4% or so of the library.
SARS PLP yeast – SARS-CoV PLP inhibition in yeast; S. cerevisiae expressing SARS-CoV PLpro, growth rescue; Potency, µM (series often up to 32.9 µM), hits mostly activators; hit rate 0.19% among 330,000; AID 485353; calls by dose curve; note: nearly all actives have a fitted effect of over 55% in size
Pf growth 96h – P. falciparum growth inhibition at 96 hours | P. falciparum luciferase reporter growth, 96 h | Potency, µM (series often up to 28.7 µM), actives largely listed as inhibitors | hit rate 6.9% among 320,000 | AID 504834
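Cell-based qHTS: luciferase-tagged P. falciparum in erythrocytes (2% hematocrit, 0.05% parasitemia final) incubated with compounds for 96 hours, 37 C, 5% CO2; luciferase detection reagent then added and luminescence measured.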
AMA1 RON2 block – disrupts binding of P. falciparum AMA1 to RON2; AlphaScreen AMA1-biotinylated RON2 peptide binding; Potency, µM (series often up to 58.2 µM), most hits filed as inhibitors; hit rate 0.2% among 360,000; AID 720542; note: nearly all actives have a fitted effect of over 45% in size
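AMA1 (3D7) with his tag at 25 nM final met compounds first, then biotinylated RON2 peptide at 25 nM; detection used donor plus acceptor beads, 10 µg/mL apiece, read by AlphaScreen after 30 min at room temperature.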
Pf growth 48h – P. falciparum growth inhibition at 48 hours (one generation). hit rate 5.9% among 310,000. AID 504832. P. falciparum luciferase growth in erythrocytes, 48 h. Potency, µM (doses to about 28.7 µM), actives largely listed as inhibitors
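Here the parasites carry a stable luciferase gene and grow inside erythrocytes in Albumax-based RPMI medium with compound for one erythrocytic cycle. Activity is scored as loss of luminescent signal.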
Of the large screens only hits and unclear results are named; the others gave an inactive call. Unless noted, calls come from the whole dose curve; as a rule, active = well fitted curve in the direction sought with a large enough effect; inconclusive = small, poorly fitted or top-dose-only effect, or another doubt; inactive = no such curve, though single readings can be large; an effect the other way counts as inactive or inconclusive.

Cc1nnc(SCC(=O)c2ccc(S(=O)(=O)N3CCOCC3)cc2)n1-c1ccccc1	Pf growth 48h inconclusive
C#CCOCCOCCOCCNc1nc(N2CCN(C(=O)[C@H](CO)n3cc([C@@H](N)C(C)C)nn3)CC2)nc(N2CCN(C(=O)[C@H](CCCCN)n3cc([C@@H](N)[C@H](C)CC)nn3)CC2)n1	none (no result: Pf growth 96h, Pf growth 48h)
Cc1cccc(NCc2n[nH]c(=S)n2-c2ccccc2)c1	none
COc1ccc(-c2cc(C)no2)cc1S(=O)(=O)Nc1cccc(CN2CCCC2)c1	Pf growth 48h 15µM
CCN(CC)CCNC(=O)C1CCC(=O)N(c2ccc(OC)cc2)C1c1ccc(F)cc1 (centres undefined)	none
Cn1ccc2c(-c3ccc(F)cc3)cc3c(c21)C1CCC3C1 (centres undefined)	none (no result: SARS PLP yeast, Pf growth 96h, Pf growth 48h)
O=C(CN1C(=O)c2ccccc2C1=O)Nc1cccnc1	none
NNC(=O)c1oc2nc(-c3ccc(Cl)cc3)cc(-c3ccccc3)c2c1N	Pf growth 96h 2.62µM, Pf growth 48h 4.15µM
CCN(CC)S(=O)(=O)c1ccc(OC)c(NC(=O)c2cccc(C)c2[N+](=O)[O-])c1	none
CCOc1cc(-c2noc(CCC(=O)NCCc3ccccc3)n2)ccc1OC	Pf growth 96h 2.6µM
CCOC(=O)C1(CCOc2ccccc2)CCN(Cc2cc(OC)ccc2OC)CC1	Pf growth 48h inconclusive
O=C(CCc1ccccc1)N/N=C/c1cccc([N+](=O)[O-])c1	Pf growth 96h inconclusive
COc1cccc(NC(=O)CSc2nnc(NC(=O)C3CCC3)s2)c1	none
Brc1ccc(OCCOc2cccc3cccnc23)cc1	none
CCCCS(=O)(=O)N1C2=NC(C(=O)OC)=C(C(=O)OC)[C@@H]3N(C)c4ccc(OC)cc4[C@]23C[C@H]1C(=O)OC	Pf growth 96h inconclusive, AMA1 RON2 block inconclusive, Pf growth 48h 10.4µM
O=C(NC1CCN(S(=O)(=O)c2ccc(F)cc2)CC1)c1ccc(F)cc1	Pf growth 96h 12µM
C=CCn1c(SCC(=O)c2[nH]c(C)c(C(=O)OC)c2C)nc2scc(-c3ccc(OC)c(OC)c3)c2c1=O	Pf growth 96h 2.94µM, Pf growth 48h inconclusive
O=C(NC(=S)NCCSc1ccccc1)c1cccnc1	SARS PLP yeast 10µM
CCOC(=O)c1ccc(NC(=S)NCCc2ccccc2)cc1	Pf growth 96h 13µM, Pf growth 48h inconclusive
CCN1CCN(c2ccc(NC(=O)c3ccc4c(c3)[nH]c(=O)n4Cc3ccc(F)cc3)cc2)CC1	Pf growth 96h 13µM, AMA1 RON2 block inconclusive, Pf growth 48h 7.4µM
COc1ccccc1C(c1nnnn1Cc1ccco1)N1CCN(c2cccc(C)c2C)CC1 (centres undefined)	Pf growth 96h inconclusive, Pf growth 48h 3.3µM
COc1ccc(Nc2ccc([N+](=O)[O-])cn2)cc1	none
O=[N+]([O-])c1cccc(CN2CCN(Cc3ccco3)CC2)c1	Pf growth 96h inconclusive, AMA1 RON2 block inconclusive
CCCCN(CCCC)CCNC(=O)CN1C(=O)CSc2ccc(S(=O)(=O)N3CCOCC3)cc21	none
CN(Cc1cccc(F)c1)C(=O)Cc1ccc(S(=O)(=O)N2CCOCC2)s1	Pf growth 96h inconclusive, Pf growth 48h inconclusive
COc1ccc([C@H]2CC(=O)C=C(c3ccccc3-c3ccccc3)C2)cc1	Pf growth 96h 13µM, Pf growth 48h inconclusive
COC(=O)CCN(c1ccccc1)S(=O)(=O)c1cc(-c2cc(C)no2)ccc1OC	Pf growth 96h 10µM, Pf growth 48h inconclusive
CCOC(=O)c1ccc(NC(=O)Nc2ccc(F)cc2)cc1	SARS PLP yeast inconclusive, Pf growth 96h 13µM (no result: Pf growth 48h)
Cc1cc(C)n(CC(O)COc2ccccc2C(=O)Nc2ccccc2)n1 (centres undefined)	Pf growth 96h inconclusive, AMA1 RON2 block inconclusive, Pf growth 48h 1.9µM
O=C(NC(c1ccc(Cl)cc1)c1ccsc1)C1CCN(Cc2cccc(C(F)(F)F)c2)CC1 (centres undefined)	none (no result: SARS PLP yeast, Pf growth 96h, Pf growth 48h)
COc1cc(OC)cc(C(=O)NCCOC23CC4CC(CC(C4)C2)C3)c1	none
COCCn1c(=NC(=O)c2sc3ccccc3c2Cl)sc2cc(S(N)(=O)=O)ccc21	none
CCc1ccc(-c2cc(C)no2)cc1S(=O)(=O)Nc1cccc(CN2CCCC2)c1	Pf growth 48h 9.3µM
O=C(OCC(=O)c1c[nH]c2ccccc12)c1cccc([N+](=O)[O-])c1	Pf growth 96h 13.1µM, Pf growth 48h 8.28µM
COc1ccc(C2=NN(C(=O)c3ccccc3)C(c3ccc(OC)c(OC)c3)C2)c(OC(C)=O)c1 (centres undefined)	Pf growth 96h 10.4µM, Pf growth 48h 11.7µM (no result: AMA1 RON2 block)
CN1CCCC(OC(=O)c2cc(Br)ccc2Cl)C1 (centres undefined)	none (no result: Pf growth 48h)
COc1ccc(C(=O)Nc2ccncc2)cc1[N+](=O)[O-]	Pf growth 48h 8.3µM
COc1ccccc1NS(=O)(=O)c1cc(NC(=O)c2ccccc2[N+](=O)[O-])ccc1N1CCOCC1	none (no result: Pf growth 96h, Pf growth 48h)
CCCN(CCC)Cc1c(C(=O)N/N=C/CCc2ccccc2)nnn1-c1nonc1N	Pf growth 96h 9.28µM
COC(COC(N)=O)C1=C(N2CC2)C(=O)C(C)=C(N2CC2)C1=O (centres undefined)	none (no result: SARS PLP yeast, Pf growth 96h, Pf growth 48h)
COc1ccc(CCn2c(C)ccc2C)cc1OC	Pf growth 96h 8.3µM, Pf growth 48h 5.2µM (no result: AMA1 RON2 block)
Cc1cc(C)c(NC(=O)C(C)Sc2nc3ccc(N4C(=O)c5ccccc5C4=O)cc3s2)c(C)c1 (centres undefined)	none
Cc1ccc(N(Cc2ccccc2)C(=O)c2ccc(F)c(S(=O)(=O)N3CCOCC3)c2)cc1	Pf growth 96h inconclusive, Pf growth 48h inconclusive
Cc1ccc(C2=NN(C(=O)CCl)C(c3cccs3)C2)o1 (centres undefined)	Pf growth 96h 2.1µM, Pf growth 48h 3.7µM
CCCC(=O)NC(c1ccc(OC)cc1)c1c(O)ccc2ccccc12 (centres undefined)	Pf growth 48h 12µM
C[C@@H]1CN([C@H](C)CO)C(=O)CCCn2nncc2CO[C@H]1CN(C)S(C)(=O)=O	none (no result: SARS PLP yeast, Pf growth 96h, Pf growth 48h)
Nc1csnc1C(=O)O	none (no result: Pf growth 96h)
CC1(c2ccccc2)CC(C)(C)N(C(=O)CSc2nnc(N)s2)c2ccccc21 (centres undefined)	Pf growth 96h 5.2µM, Pf growth 48h inconclusive
CCCCCC(C)NC(=S)NC(=O)c1cc(S(=O)(=O)N2CCOCC2)ccc1C (centres undefined)	Pf growth 96h 11.7µM, Pf growth 48h inconclusive
COc1cccc(C2CC(c3ccccc3Cl)n3nc(N)nc3N2)c1 (centres undefined)	none
CCN(CC)CCNC(=O)c1ccc(NC(=O)c2ccc(S(=O)(=O)N3CCCCCC3)cc2)cc1	Pf growth 96h inconclusive, Pf growth 48h 1.65µM
c1ccc(Cn2c(-c3ccccc3)c[n+]3c2SCCC3)cc1	Pf growth 96h inconclusive, Pf growth 48h 1µM
ClC(Cl)(Cl)c1nc2ccccc2n2nncc12	Pf growth 96h inconclusive, Pf growth 48h 0.33µM
CCOc1ccccc1N1CCN(C(=O)c2cc(-c3cc(OC)ccc3OC)nc3ccccc23)CC1	SARS PLP yeast inconclusive, Pf growth 48h inconclusive

Source: PubChem (National Center for Advancing Translational Sciences (NCATS))
